NadD inh: blocks S. aureus nicotinate mononucleotide adenylyltransferase; inhibition, % at 20 µM; AID 602399; actives 0.78% (n = 360,000); purified NadD enzyme, colorimetric absorbance read-out; in the data active means inhibition above about 26%
PP1 inh: blocks human PP1-alpha phosphatase, a PP5 counter-screen; P62136; purified PP1alpha, OMFP fluorescence; inhibition, % at 6.7 µM; actives 0.9% (n = 320,000); AID 2235;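 active means inhibition above the mean inhibition of all tested compounds plus 3 SD, computed separately for each screening campaign, cut at about 15% in these data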
Target sequence (P62136 whole entry, looked up): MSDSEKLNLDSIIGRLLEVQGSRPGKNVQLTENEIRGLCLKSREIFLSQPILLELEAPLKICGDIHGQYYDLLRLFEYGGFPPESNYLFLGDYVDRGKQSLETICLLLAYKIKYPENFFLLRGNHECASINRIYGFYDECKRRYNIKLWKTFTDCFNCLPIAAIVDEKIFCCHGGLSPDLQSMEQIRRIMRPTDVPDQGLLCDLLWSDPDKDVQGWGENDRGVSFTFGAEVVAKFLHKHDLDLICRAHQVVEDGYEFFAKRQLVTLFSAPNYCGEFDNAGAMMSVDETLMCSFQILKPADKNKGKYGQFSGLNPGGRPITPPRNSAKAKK
B2AR ag: agonists of human beta-2 adrenergic receptor inducing internalization; P07550; Am2.2-beta2AR cells, FAP receptor internalization, flow cytometry; response, % (test concentration not listed); actives 0.43% (n = 340,000);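 active means response above a set limit, near 3 SD of response in nonfluorescent compounds, cut at about 42% in these data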
Exocytosis inh: blocks lytic granule exocytosis. TALL-104 LAMP-1 surface exposure, flow cytometry; cells stimulated with thapsigargin and PMA. AID 651702. actives 0.66% (n = 360,000). inhibition, % at 10 µM;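 active means inhibition above about 55%, limit read from the data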
GRK2 aptamer HTS: blocks RNA aptamer binding to human GRK2; actives 0.59% (n = 330,000); bead flow cytometry, FAM-aptamer displacement from GRK2; inhibition of aptamer binding, % at 10 µM;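 active means inhibition of aptamer binding above 40%, roughly 3 SD of noise, on plates passing a quality check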;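 further: median bead fluorescence of bound FAM aptamer so fluorescent compounds give negative values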
Numbers without * were called inactive; nt = not tested or not shown; ! = not confirmed by another sample. Compounds with a hit are over-represented: about 2.9% of the library has one in this group of screens.

SMILES	NadD inh	PP1 inh	B2AR ag	Exocytosis inh	GRK2 aptamer HTS
O=C(Nc1ccc(-n2nncc2-c2ccco2)cc1)c1cc2ccccc2oc1=O	7	29*	4	-3	4
CCOC(=O)C1(Cc2ccccc2)CCN(Cc2ccc(C3CCCCO3)s2)CC1 (configuration not stated)	-5	-6	20	3	1
CC1(C)SCC(C(=O)O)N1C=O (configuration not stated)	-6	-1	6	4	3
Cc1cc(NC(=O)c2cc(-c3cccc(OCC(C)C)c3)nc3ccccc23)no1	17	1	6	-1	1
C=CC[C@@H](CC(=O)N(CCO)Cc1ccccc1)C(=O)N[C@@H](C)COC(=O)[C@@H](CC=C)CC(=O)OC(C)(C)C	-5	nt	-2	64*	2
Cc1ccc(-n2c(C)cc(/C=N/NC(=O)Cn3c4ccccc4c(=O)c4ccccc43)c2C)cc1	37*	14	11	-4	0
NC(=O)C1=CC2C3C=CC2(O)C(=O)OC3O1 (configuration not stated)	-2	nt	-3	-2	nt
CCOC(=O)C1=CCN(S(=O)(=O)c2ccc(C)cc2)C1c1ccc(Cl)c(Cl)c1 (configuration not stated)	-5	nt	nt	2	nt
O=C(Nc1cccc(Cl)c1)c1ccccc1NC(=O)C1CCCCC1C(=O)O (configuration not stated)	-5	nt	6	-5	0
CC1(C(=O)NS(=O)(=O)c2ccc(Cl)s2)CCN1C(=O)C1CCCCC1 (configuration not stated)	-1	nt	nt	-3	nt
Cc1cc(C)nc(SCC(=O)N2CCCCC2)n1	-2	-5	2	-1	1
Cc1ccc(C(=O)NNC(=O)C(NC(=O)c2cccc(C)c2)C(C)C)cc1 (configuration not stated)	7	-2	-7	26	0
Cc1ccc(NC(=O)Cn2c(O)c(N=NC(=O)c3ccncc3)c3ccccc32)cc1	17	-3	-6	2	0
COc1ccc(NC(=O)C2CC(=O)N/C(=N/N=C/c3ccccc3)S2)cc1 (configuration not stated)	-4	-6	0	-3	2
CN(C)C(CNc1ccc(C(F)(F)F)cc1[N+](=O)[O-])c1ccccc1 (configuration not stated)	-9	8	-4	74*	2
CN(C)CCN(Cc1ccccc1)C(c1cc2ccccc2o1)c1nnnn1C(C)(C)C (configuration not stated)	-8	nt	nt	0	nt
O=C(Nc1ccc2c(c1)OCCO2)c1ccccc1	-9	2	-7	-5	0
O=c1cc(O)c2sc3nc(-c4cccnc4)cc(C(F)(F)F)c3c2[nH]1	3	18*	-12	-9	9
O=C1Nc2ccccc2/C1=N/N=C/c1ccc(-c2ccc([N+](=O)[O-])cc2)o1	1	nt	43*	-1	nt
NC(=O)[C@H](Cc1cc2ccccc2s1)NC(=O)[C@@H]1CC2(CC(c3cccc(NC(=O)[C@@H]4CCC(=O)N4)c3)=NO2)CN1C(=O)/C=C/Sc1ccccc1 (some centres not stated)	23	17*	-1	-1	1
CC(C)COC(=O)N(C)C[C@@H]1OCc2cnnn2CCCC(=O)N([C@@H](C)CO)C[C@H]1C	-2	nt	nt	6	nt
CN1CCN(Cc2nc3ccccc3c(=O)n2Cc2nc(-c3ccc4ccccc4c3)cs2)CC1	3	8	3	65*!	0
Cn1c(N)c(C(=O)CSc2nc(N)cc(N)n2)c(=O)n(C)c1=O	3	0	-6	2	1
O=C(Nc1ccc(O)cc1)N1CCOCC1	1	2	1	-5	0
c1cc2c3c(cccc3c1)NC1(CCC3(CC1)Nc1cccc4cccc(c14)N3)N2	51*	6	16	60*	2
SMILES	NadD inh	PP1 inh	B2AR ag	Exocytosis inh	GRK2 aptamer HTS
COc1ccc(-n2c(C)cc(-c3csc(N)n3)c2C)cc1	33*	17*	6	0	0
CCCCN(CC)C(=O)C1CCC(CNS(=O)(=O)c2cccc3nsnc23)CC1 (configuration not stated)	-3	-1	-3	5	3
[O-][n+]1c2ccccc2[n+]([O-])c2cc(O)ccc21	-4	1	-4	-1	31
CCCCN(C(=O)CSc1nnc(-c2ccco2)o1)c1c(N)n(Cc2ccccc2)c(=O)[nH]c1=O	0	-2	-9	-1	1
CC(=O)OC[C@]12CC[C@H]3[C@@](C)(CC[C@H]4C(C)(C)CCC[C@]34C)[C@@H]1CC(C1=CC(=O)OC1O)O2 (some centres not stated)	32*	nt	nt	86*	nt
COc1ccc(/C=C2\CN(Cc3ccccc3)C/C(=C\c3ccc(OC)c(O)c3)C2=O)cc1O	28	6	33	67*	1
Fc1ccc(-c2[nH]ncc2CN(CC2CCC2)CC2CCCO2)c(F)c1 (configuration not stated)	-1	-2	-3	12	1
Cc1ccc(Nc2nc(N/N=C/c3c[nH]c4ccccc34)nc(N3CCOCC3)n2)cc1	15	4	7	63*	0
CN(C)C(=O)c1cccc(-c2cccc(-c3nc(C(=O)NCc4ccccc4)cc4c3[C@@H](CCO)N(S(=O)C(C)(C)C)C4)c2)c1 (some centres not stated)	-12	nt	nt	-2	nt
Cc1c(Nc2cc(Cl)c3nonc3c2[N+](=O)[O-])c(=O)n(-c2ccccc2)n1C	9	nt	89*	8	nt
COc1ccc(S(=O)(=O)N2CC(=O)Nc3ccccc32)cc1	-3	-3	9	-6	2
Cc1nn(C)c(C(=O)Sc2cccc(Cl)c2)c1[N+](=O)[O-]	-3	-4	10	64*	0
COc1cc(NC(=O)c2cc3ccccc3cc2O)c(OC)cc1Cl	21	-2	21	32	0
O=[N+]([O-])c1ccc(/C=N/NC(=S)Nc2ccc(Cl)cc2Cl)s1	8	6	-11	94*	21
CCN1CCN(c2cc(C)c3cc(NC(=S)N4CCN(c5ccccc5)CC4)ccc3n2)CC1	-9	-2	8	56*	0
CCOC(=O)c1c(NC(=O)c2nn(CC)cc2Br)sc2c1CCCCC2	1	-1	6	3	0
O=C(/C=C/C=C/c1ccccc1)CC1(O)C(=O)N(CCc2ccccc2)c2ccccc21 (configuration not stated)	-1	8	93*	13	0
CC(C)c1ccc2[nH]c(O)c(N=NC(=O)c3cccc(S(=O)(=O)Nc4ccccc4Cl)c3)c2c1	38*	-2	8	-2	2
COc1cc(/C=C/[N+](=O)[O-])ccc1OC(=O)c1cc2ccccc2oc1=O	10	-2	54*	45	1
CCN(CC)c1ccc(NC(=O)c2ccc3c(c2)c(C)c(C)n3C)cc1	11	17*	15	5	0
N=C1/C(=C/c2coc3ccccc3c2=O)C(=O)N=C2SC(c3ccco3)=NN12	3	3	-66	5	1
O=C(/C=C/c1ccc(-c2ccccc2[N+](=O)[O-])o1)c1ccc(Br)cc1	-7	-8	2	32	6
CCN(CC(=O)Nc1ccc(NC(C)=O)cc1)C(=O)c1cccc(S(=O)(=O)N2CCCC2)c1	0	-5	-6	-6	0
CCN(CC)CC(C)CNC(=O)C1(O)c2ccccc2NC(=O)N1c1ccc(Cl)c(Cl)c1 (configuration not stated)	-2	15*	-4	2	0

Compound activity deposited in PubChem by several laboratories.
